From the supplement of paper PMC11417369
± gives the standard deviation of the averaged measurements. In all, about 25,000 sequences were measured (“ln(normalized median fluorescence intensity)”: median about 7.9, highest 2% from about 11 on). The entries come from a sample that favours the highest values as a whole.

Test system: PfAP2-I AP2 domain 3 (GST-tagged)
Assay: gcPBM binding intensity (ln(normalized median fluorescence intensity)); higher = stronger DNA binding
How it was run: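 For binding intensity, the highest Masliner-normalised natural-log median intensity across replicate spots of either probe orientation was taken. Protein bound to the array was stained with Alexa488 anti-GST antibody and scanned at 488 nm. The protein, GST-tagged P. falciparum DNA-binding domains from E. coli at about 25 μg on average, had been applied for 1 h to an Agilent 4 × 180k array of primer-extended double-stranded 36-bp intergenic genomic probes and negative controls.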

Row | Sequence | gcPBM binding intensity (ln)
1 | TTTTTTAAAATATAAAATATGTACAAATATGTTGAA [GTGCAC_negctrl_site379] | 7.97 ± 0.3
2 | TAAAACTTAATATAAACACACAAAAATTAATAAATA [CACACA_site4370] | 7.62 ± 0.44
3 | TAATATATATATATGGTGCATTTAATTTATATATAA | 11.2 ± 0.74
4 | AAATATTATAAAAAGGTGCATTTTTATTATATGAGT | 10.5 ± 0.35
5 | AGGCACGTGTTATATACACACATAATCAAATAAACT [CACACA_site7852] | 8.11 ± 0.61
6 | TTTCCAATTAGTTTTGCATGTTGAAAAAATGTTGGA [TGCATGCA_site1035] | 7.71 ± 0.52
7 | AAATTCCACGGACACACACACATATAAATAAATAAA [CACACA_site4811] | 8.23 ± 0.37
8 | AAATATTTGTGTGGTTGTACTATAATGATAAAAATA [XGTACX_site7703] | 8.14 ± 0.42
9 | TACAAATTTATATAAAGTACAAAAAATAATAAAAAT [XGTACX_site7355] | 8.1 ± 0.52
10 | AAATAAATTTGACCAGTGCAATAACTTTGTATACCT [GTGCAC_site9446] | 11.2 ± 0.64
11 | ATTGTTCTATGATTTGTACACACTTTTTTTTAAAAT [CACACA_site2825] | 8.43 ± 0.46
12 | AAAAAAAAAATTTAGGTGCATACAAATAAATTATAT [GTGCAC_site9521] | 10.2 ± 0.48
13 | ATGTATGCAAAAATGGTGCATATTAAATGTATAACA [GTGCAC_site9722] | 10.8 ± 0.49
14 | AGATATTTATTGAGTGCATGTTATAAAGGGAAAAAA [TGCATGCA_site88] | 9.04 ± 0.17
15 | AAAATTTAATATAATGCACACATAAAACAAAAACAA [CACACA_site8071] | 10.9 ± 0.64
16 | AGTATAAGCATTATTGTGCACATAATTATAATTTTT | 10.6 ± 0.53
17 | TCCATATGCAAACTGGTGCACAAGTAGCTTTTATAT | 11.15 ± 0.028
18 | ATTATATACATATATGCACACAAAAAAATATATATT [CACACA_site8508] | 9.04 ± 0.12
19 | ACCCATTTTAATTTAGTGCACATTTTACCTTTATAC | 11.4 ± 0.35
20 | ATATATCAAGGGAGTGAATGTTATGCATATGAATAT [TGCATGCA_negctrl_site573] | 7.82 ± 0.83
21 | TGTGTGTGTTCATGGGTGCTTTAATACTATTATAGG [GTGCAC_site9465] | 11 ± 0.61
22 | AAGGAAAATTTTTGGTGTACACAAAAAAATCCAAAA [XGTACX_site3596] | 8.46 ± 0.057
23 | TATACGGACTCTAAGTGTACTTAAAATAATTCAAAC [XGTACX_site3606] | 7.75 ± 0.53
24 | AACATTTATATAAAAGAACACACATATAAAATATTA [CACACA_site9199] | 7.62 ± 0.61

Row | Sequence | gcPBM binding intensity (ln)
25 | TCATATATATTATACACACACATATATAAATATATA [CACACA_site967] | 7.87 ± 0.54
26 | CATTTTATTTTCTTTGTGCACAAAAATATTTTTTCT | 11.13 ± 0.092
27 | TTAATTATGGACAGGGTGCACATGAATAATAATACC | 11 ± 0.18
28 | TGTGCACGCATATACACACACAAATACAATGATAAA [CACACA_site6656] | 8.92 ± 0.11
29 | TAAATTAAAAAACATAAACTATTGGAAACGCATTGA [CACACA_negctrl_site935] | 7.57 ± 0.64
30 | TATATACTCATGCGCACACACAAGTGGGAAATTTGG [CACACA_site5056] | 8.35 ± 0.6
31 | TATTTTTGGTTATGTGTGCACTATGAACAACAAAAT | 11.4 ± 0.26
32 | GTGGTTATATATTAAGTGCATATTATAATTTTAAAC | 9.56 ± 0.14
33 | TTCATATTCGATAAAGTGCATTAATTTTATTTATCA | 11.3 ± 0.73
34 | TTTCTTTTTTTTTGAAGTACATAAAAATATAAAAAA [XGTACX_site311] | 8.03 ± 0.085
35 | ATTTACCCTTGCCATGCACACTTTTTTATAGAAAAT [CACACA_site5857] | 8.95 ± 0.44
36 | TATACATATGTATGCACACATACATACACATAGAAT [CACACA_site3480] | 8.8 ± 0.13
37 | TATTTCTGATTATTTTGTACACATTATATATAATGC [XGTACX_site6990] | 8.04 ± 0.29
38 | TGCCATCATATCATAGGTACACAAACATATAAAGAA [XGTACX_site4137] | 8.22 ± 0.82
39 | TAAGAAATAAATAGTACACACATAGACACCCACCCA [CACACA_site8429] | 8.65 ± 0.54
40 | TGTGTTCATATATGCACACGCATATATATTATTGTT [CACACA_site3822] | 9.1 ± 0.25
41 | ATAAATTCATATATGAGTACTAAAAATATCTTTTTC [XGTACX_site5541] | 7.61 ± 0.45
42 | ATTTTATGAAATGTTGCACACAAAAAACAACATGTT [CACACA_site8408] | 8.95 ± 0.092
43 | AGATAAGATATATACACACACATAAATACGTACAAA [CACACA_site6639] | 8.35 ± 0.16
44 | TTTTTTTTTTGTAATTGTACTTTTTTAATACTTCTA [XGTACX_site4195] | 7.74 ± 0.82
45 | AATAAATACTAAATGGTGCAAAATTTTTTAACACTG | 10.8 ± 0.42
46 | AGTATACATTCATTTTGTACTCAATGATTTGATAAC [XGTACX_site6787] | 7.63 ± 0.42
47 | TTTTTTTTTTTTTTTGTGCACAATATAATTTTTAAT [GTGCAC_site9747] | 10.9 ± 0.52
48 | TTCTATATATTATATGCATGTAAAACATATTAAAAT [TGCATGCA_site662] | 7.93 ± 0.61

Row | Sequence | gcPBM binding intensity (ln)
49 | TATATATATATTTATACACACATTAGTGTAGACATG [CACACA_site8964] | 8.915 ± 0.021
50 | TTTTTTGTTTGAATGGTGCATTTTGTAATTATATTT | 10.3 ± 0.41
51 | TATATGAAGTACACAATACACACTAATTATATATAA [CACACA_site2608] | 8.155 ± 0.035
52 | AATACATGAATATGTAGTACAGAAAAAAAAAATATA [XGTACX_site1945] | 7.89 ± 0.6
53 | TCTATTAATTAATATACACACATTATATATATATAT [CACACA_site8815] | 9.375 ± 0.049
54 | CACAAAAATAAACACACACACATATATATATATATA [CACACA_site4704] | 9.39 ± 0.42
55 | ATACTAACATTTTTTTGTACATATAACTATAAAATA [XGTACX_site1033] | 8.09 ± 0.47
56 | AAAGATGGAGTGATATGTACTGATATATTATTATAT [XGTACX_site6500] | 7.62 ± 0.67
57 | TTCAAAATAAAAAATTCACACACATATATATATATA [CACACA_site8653] | 9.28 ± 0.39
58 | TACCCTTGCATGTAGGTGCAATTTTTTTTTTTTTTT | 10.6 ± 0.35
59 | ATATATATATAGTGCACACATATAAAATATATATAA [CACACA_site2745] | 11.29 ± 0.078
60 | TATATATATATATAAGTGCATATAAAAATCGTTCGT | 10.3 ± 0.11
61 | TATACAAGTATATAGGTGCATATATAAGTATATATT [GTGCAC_site9994] | 10.5 ± 0.53
62 | ATATTTTTTTTTTTCACACACATTTATATTGTATTA [CACACA_site5695] | 8.01 ± 0.79
63 | AGTGACACCAAAGGGGTGCAATGAAATTAAAAATAT | 10.7 ± 0.24
64 | ATATAATATCTGTATACACACATATTATATAATATT [CACACA_site5940] | 7.86 ± 0.51
65 | ACAAATCTAAGATAGTGTACATTTATATATATATAT [XGTACX_site8740] | 9.4 ± 0.24
66 | TCACATTTTGGACACGTGCACATATATTTGATACAT | 9.48 ± 0.33
67 | TGGAAACAATGACACACACACAAAAAAAAAAAAAAA [CACACA_site7494] | 7.97 ± 0.56
68 | GGATTATTTATAGGAGTGCATACATATATATATATA [GTGCAC_site9454] | 9.76 ± 0.071
69 | GACAATTATATGTAGGTGCATATACAAATTTTTTAA | 10.4 ± 0.57
70 | TTTTCTTTTTCCAAAAGTACGTAATTTAAACATTTT [XGTACX_site2066] | 7.83 ± 0.43
71 | TAATATATTATAAACACATGCACATTAATAATAACT [TGCATGCA_site708] | 8.08 ± 0.58
72 | TATAAATACATACGTACACACAAATATTAAAATATA [CACACA_site5129] | 7.905 ± 0.007

Row | Sequence | gcPBM binding intensity (ln)
73 | TGCTATATAATATGAGCACACATAAGATTTGGTGTT [CACACA_site8148] | 8.05 ± 0.6
74 | TATGTGCACCCATATACACACACAAATACAATGATA [CACACA_site8295] | 11.3 ± 0.85
75 | TAAAAATAAAGAAAATGTACATAAATAAAAATAAAG [XGTACX_site2279] | 8.14 ± 0.69
76 | TGAAAAAAAAAAAAAAAAAAAAGAAAAAAAAAAAAA [CACACA_negctrl_site709] | 7.82 ± 1.2
77 | GACATATTCCCCCCCACACACACACCCACATACATA [CACACA_site2302] | 10.8 ± 0.26
78 | AATATAAGGATATATACACACATAAATACATACATA [CACACA_site7859] | 7.67 ± 0.59
79 | ATATATATATTTATAGTGCATTTATATTAAAATATC [GTGCAC_site9818] | 10.54 ± 0.021
80 | TATTAACAAATTTATGTGCACTGAGGACAAATATAT | 10.96 ± 0.085
81 | ACATCATAAAATTTATGTACACATTTTTAATTATAC [XGTACX_site7759] | 8.19 ± 0.19
82 | AAAATTTAATATAATGCACACATAAAAAAAAAAAAT [CACACA_site8425] | 11.1 ± 1
83 | TATTTTTTTTGTTAGGTGCATTTACATTTATTTTTA | 10.8 ± 0.61
84 | ATTAGCAACATTGATAAATATAAACACACGAAAACA [TGCATGCA_negctrl_site97] | 8.09 ± 0.68
85 | AATTTATATAATTTTGTGCACAATATTCATGTATAT | 11 ± 0.14
86 | CATAATATTAAATCAGTGCAAATATACAGAATAAAT [GTGCAC_site9786] | 10.1 ± 0.17
87 | ATCTGTCGACAGGACAGTACACAGTAGCCAGTAACT [XGTACX_site2001] | 7.63 ± 0.76
88 | TTCTTATTTAATGTATCACACACGAGAATAAAAAAT [CACACA_site8992] | 7.98 ± 0.48
89 | GTATATATCTAAAAATATATATATATATATATATAT [CACACA_negctrl_site788] | 9.37 ± 0.72
90 | TAACTTAATTTTAATGCACACAATTTATATATATAT [CACACA_site6022] | 11.2 ± 0.52
91 | ATATATATATATATATGTACTAATTAATATTTCGAG [XGTACX_site580] | 9.45 ± 0.49
92 | ATATATTATGGGTGTGCACACAATATTTATATGTTC [CACACA_site2270] | 9.59 ± 0.23
93 | TAATATAATATATGCACACAAATATGTATATATGTG [CACACA_site2134] | 8.895 ± 0.049
94 | AAAAATGAATTATTTTGTACATATATATATATATAT [XGTACX_site3410] | 9.48 ± 0.54
